Assay [1] in a line: qHTS assay to identify aromatase inhibitors - cell viability counter screen (AID 743084).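 Further: cells stimulated with testosterone during compound exposure; nearly all actives have a fitted effect of over 55% in size.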 Further: potency means the concentration at half of the fitted maximal effect. On the technique in general: In qHTS, concentration-response curves come from the screen itself.
The target of assay [2] is Aryl hydrocarbon receptor (Homo sapiens) (UniProt P35869). Briefly: qHTS assay to identify small molecule that activate the aryl hydrocarbon receptor (AhR) signaling pathway (AID 743085). Further: nearly all actives have a fitted effect of over 15% in size. Further: potency means the concentration at half of the fitted maximal effect.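 On activation: HG2L7.5c1 human HepG2 liver cells with stably integrated DRE-driven firefly reporter; series mostly up to about 70 µM.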 The method in brief: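 24 h compound exposure, 37C, HepG2-derived HG2L7.5c1 cells with DRE-responsive luciferase. Readouts: fluorescence viability, then luminescence at room temperature after 30 min.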

A short description of assay [3]: qHTS assay to identify small molecule that activate the aryl hydrocarbon receptor (AhR) signaling pathway - cell viability counter screen (AID 743086).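 Further: HepG2 liver cells carrying the AhR DRE luciferase reporter; series mostly up to about 70 µM; nearly all actives have a fitted effect of over 45% in size.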 The method in brief:
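Cytotoxicity counter screen: CellTiter-Fluor signal (30 min, 37 C) in 4000 HepG2 cells/well carrying the DRE-luciferase reporter, following 24 h compound exposure at 37 C.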

Assay [4] in a line: qHTS assay to identify small molecule antagonists of the peroxisome proliferator-activated receptor gamma (PPARg) signaling pathway - cell viability counter screen (AID 743194). Further: nearly all actives have a fitted effect of over 55% in size. To be noted: Potency: co-treated with 50 nM rosiglitazone. In short, it runs like this:
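Viability was measured as CellTiter-Glo luminescence in GeneBLAzer PPARg UAS-bla HEK293H cells. These cells had been exposed 17 h at 37 C to compounds together with rosiglitazone at 50 nM final, with the beta-lactamase readout taken in the same wells.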

Assay [5] is described as follows: qHTS assay for small molecule agonists of the antioxidant response element (ARE) signaling pathway (AID 743202; active means well fitted activation curve with a large enough effect in the signal ratio in the repeat runs, not every such curve was filed as active; the % refers to the signal ratio; further: potency means the concentration at half of the fitted maximal effect). The method in brief:
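After 16 hours of compound treatment at 37 C, HepG2 cells with a stably integrated ARE-driven beta-lactamase reporter were loaded 2 hours at room temperature with LiveBLAzer B/G FRET substrate and fluorescence intensity measured.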

Assay [6] is described as follows: qHTS assay for small molecule agonists of the antioxidant response element (ARE) signaling pathway - cell viability counter screen (AID 743203; calls by dose curve; further: nearly all actives have a fitted effect of over 55% in size). The method in brief:
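Parallel cytotoxicity read-out for the ARE-bla screen: HepG2 reporter cells, 16 hrs with compounds, then CellTiter-Glo luminescence.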

Assay [7] in a line: qHTS assay for small molecule activators of the heat shock response signaling pathway - cell viability counter screen (AID 743209). Further: nearly all actives have a fitted effect of over 50% in size. The method in brief: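 To flag cytotoxic compounds, HSE-bla HeLa cells plated at 1500 cells/well were dosed for 5 h at 37 C, followed by the reporter FRET read and then CellTiter-Glo, with luminescence recorded 30 min after reagent addition.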
Assay [8] is described as follows: qHTS assay for small molecule activators of the heat shock response signaling pathway (AID 743210; active means well fitted activation curve with a large enough effect in the signal ratio in the repeat runs, with a control signal flat, not every such curve was filed as active; the % refers to the signal ratio; further: series mostly up to about 63 µM). In short, it runs like this:
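Compound exposure lasted 5 h at 37 C in HeLa cells carrying a heat-shock-element-driven beta-lactamase reporter. Read-out: fluorescence intensity after 2.5 h room-temperature loading with LiveBLAzer B/G FRET substrate.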

Assay [9] deals with Peroxisome proliferator-activated receptor gamma (Homo sapiens) (UniProt P37231). Briefly: qHTS assay to identify small molecule agonists of the peroxisome proliferator-activated receptor gamma (PPARg) signaling pathway (AID 743094; active means well fitted activation curve with a large enough effect in the signal ratio in the repeat runs, not every such curve was filed as active; the % refers to the signal ratio). In short, it runs like this:
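Fluorescence-based beta-lactamase readout in HEK293H PPARg UAS-bla cells after 17 h compound exposure (37C) and 1 h B/G FRET substrate incubation at room temperature.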

Assay [10] shares this target. The experiment in a line: qHTS assay to identify small molecule antagonists of the peroxisome proliferator-activated receptor gamma (PPARg) signaling pathway (AID 743191; calls by dose curve; further: series mostly up to about 63 µM; nearly all actives have a fitted effect of over 30% in size). In short, it runs like this:
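Beta-lactamase reporter under UAS control in HEK293H PPARg-bla cells; compound treatment 17 h at 37C. Read-out: fluorescence intensity after 1 h room-temperature incubation with LiveBLAzer B/G FRET substrate.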

This note sets out measurements from PubChem BioAssay (Tox21).

The structures appear in SMILES notation. Results filed as inconclusive are left out. Calls of active or inactive are those of the source. Unless noted, the call rests on the fitted dose curve; in most records, active means well fitted curve in the direction sought with a large enough effect in the repeat runs; inconclusive means weak or mixed curves; inactive means no such curve, though single readings can be large; an effect the other way counts as inactive or inconclusive.

Peroxisome proliferator-activated receptor gamma (Homo sapiens), sequence (P37231 whole entry, looked up): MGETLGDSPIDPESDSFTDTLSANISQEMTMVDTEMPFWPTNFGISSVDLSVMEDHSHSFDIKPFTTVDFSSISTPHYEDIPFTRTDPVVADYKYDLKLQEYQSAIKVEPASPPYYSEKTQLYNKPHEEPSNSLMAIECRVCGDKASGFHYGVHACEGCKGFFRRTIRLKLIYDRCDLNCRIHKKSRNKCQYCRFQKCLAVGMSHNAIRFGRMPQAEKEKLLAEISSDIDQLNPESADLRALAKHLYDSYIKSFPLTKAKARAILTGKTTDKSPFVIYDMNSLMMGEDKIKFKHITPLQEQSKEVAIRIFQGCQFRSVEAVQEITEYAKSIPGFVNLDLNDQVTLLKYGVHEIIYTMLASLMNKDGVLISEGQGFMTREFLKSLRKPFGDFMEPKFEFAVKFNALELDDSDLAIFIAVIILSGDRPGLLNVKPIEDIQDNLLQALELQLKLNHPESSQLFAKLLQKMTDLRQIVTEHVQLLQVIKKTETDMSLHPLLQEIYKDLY
Aryl hydrocarbon receptor (Homo sapiens), sequence (P35869 whole entry, looked up): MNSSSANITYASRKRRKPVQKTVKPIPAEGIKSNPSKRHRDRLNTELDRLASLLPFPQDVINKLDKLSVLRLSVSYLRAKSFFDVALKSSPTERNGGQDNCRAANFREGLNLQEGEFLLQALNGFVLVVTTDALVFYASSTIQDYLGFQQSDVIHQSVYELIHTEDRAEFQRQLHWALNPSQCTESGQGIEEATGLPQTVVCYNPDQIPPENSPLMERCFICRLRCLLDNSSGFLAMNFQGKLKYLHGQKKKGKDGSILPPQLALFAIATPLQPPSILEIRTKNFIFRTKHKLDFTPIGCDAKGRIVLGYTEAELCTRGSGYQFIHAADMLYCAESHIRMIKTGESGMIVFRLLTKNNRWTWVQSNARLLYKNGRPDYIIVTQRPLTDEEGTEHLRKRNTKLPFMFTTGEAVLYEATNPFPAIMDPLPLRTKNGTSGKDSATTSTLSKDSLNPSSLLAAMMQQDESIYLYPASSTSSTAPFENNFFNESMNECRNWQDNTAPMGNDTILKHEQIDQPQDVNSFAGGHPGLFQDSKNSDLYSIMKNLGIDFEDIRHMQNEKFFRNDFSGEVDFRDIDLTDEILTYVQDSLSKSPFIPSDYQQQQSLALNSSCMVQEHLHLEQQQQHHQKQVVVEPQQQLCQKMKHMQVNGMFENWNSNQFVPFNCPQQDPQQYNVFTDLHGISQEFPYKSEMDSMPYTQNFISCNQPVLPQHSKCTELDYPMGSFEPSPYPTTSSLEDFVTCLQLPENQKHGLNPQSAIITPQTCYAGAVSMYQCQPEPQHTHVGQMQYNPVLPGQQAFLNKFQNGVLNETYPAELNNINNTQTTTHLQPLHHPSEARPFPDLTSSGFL

In the case of `C#CC(C)(C)O`, the Potency result in assay [1], in assay [2], in assay [3], in [4], in [5] and in [6] was “inactive” in each case. The Potency result in assay [7] and in assay [8] was “inactive” each time.

With `Cn1c(N)nc2c3cccnc3ccc21`, the Potency in [1] is 29.1 µM (active); in assay [2], 4.61 µM (active). Further, in assay [9], the compound was classed as inactive. The Potency entry in assay [4], in assay [5], in assay [6], in assay [7] and in assay [8] was “inactive” in each case.

On to `CCN(CCO)CCn1c(Cc2ccccc2)nc2c1c(=O)n(C)c(=O)n2C`, for which the Potency entry in assay [1], in assay [2], in [10], in [4], in [5] and in assay [6] was “inactive” in each case. Also, the Potency entry in [7] and in assay [8] was “inactive” each time. Besides, the compound was classed as inactive in [9].

As for `Cc1ccc2cc(C)ccc2c1`, the Potency entry in assay [1], in assay [2], in assay [10], in assay [4], in assay [5] and in [6] was “inactive” each time. Also, the Potency result in assay [7] and in assay [8] was “inactive” each time. In addition, the compound was classed as inactive in [9].

Consider `CC(C)C(C)(N)C#N` (stereo not given), for which the Potency result in [1], in assay [2], in assay [3], in assay [4], in assay [5] and in assay [6] was “inactive” throughout. The Potency result in [7] and in [8] was “inactive” each time.

For `CCc1ccc(C2CCNCC2)cc1`, the Potency entry in [10], in assay [4], in assay [5], in assay [6], in [7] and in [8] was “inactive” in each case.

In the case of `C=C1C[C@@H]2[C@H](CC[C@]3(C)C(=O)CC[C@@H]23)[C@@]2(C)C=CC(=O)C=C12`, the Potency entry in assay [2], in assay [3], in assay [4], in assay [6], in [7] and in [8] was “inactive” in each case. Further, the result in assay [9] was inactive. The Potency in assay [5] is 2.66 µM (active).

Consider `CC(C)(C)C(=O)C(Cl)Cl`, for which the Potency result in assay [3], in assay [6], in [7] and in [8] was “inactive” in each case.

For the compound `NC(=O)CS(=O)C(c1ccccc1)c1ccccc1` (stereo not given), the Potency result in assay [2], in [3], in assay [10], in assay [4], in [5] and in assay [6] was “inactive” each time. Also, the Potency result in [7] and in [8] was “inactive” in each case. The compound was classed as inactive in assay [9].

Turning to `C=CCC1(C(C)CC)C(=O)NC(=O)NC1=O` (stereo not given), the Potency result in assay [10], in assay [4], in assay [6] and in assay [7] was “inactive” throughout.

Take `CC(Cc1ccccc1)NCCCCl` (stereo not given): the Potency entry in assay [4], in assay [5], in assay [6], in assay [7] and in assay [8] was “inactive” throughout.

With `CC[C@@H](CO)NC(=O)[C@@H]1C=C2c3cccc4c3c(cn4C)C[C@H]2N(C)C1`, the Potency entry in [3], in [10], in assay [4], in [5], in assay [6] and in assay [7] was “inactive” each time. Moreover, the Potency entry in assay [8] is “inactive”.

In the case of `CCOC(=O)c1ncn2c1CN(C)C(=O)c1c(I)cccc1-2`, the Potency entry in [1], in assay [3], in [10], in assay [4], in [5] and in assay [6] was “inactive” each time. Besides, the Potency result in [7] and in assay [8] was “inactive” in each case. Also, the result in [9] was inactive.

With `CCN1CCCC1CNC(=O)C(O)(c1ccccc1)c1ccccc1` (stereo not given), the Potency result in assay [10], in assay [4], in assay [6], in [7] and in assay [8] was “inactive” in each case.

Take `c1ccc2c(c1)CCNC2`: the Potency result in assay [1], in [3], in assay [10], in assay [4], in [5] and in assay [6] was “inactive” throughout. In addition, the Potency entry in [7] and in [8] was “inactive” in each case.

Consider `O=[N+]([O-])c1cccc(CCl)c1`, for which the Potency entry in [3], in assay [4], in [6], in assay [7] and in [8] was “inactive” in each case. Further, in assay [5], the Potency was 31.3 µM (active).

With `CC(C)c1ccc(O)cc1`, the Potency result in [1], in assay [3], in assay [10], in [4], in assay [6] and in assay [7] was “inactive” each time. The Potency entry in [8] was “inactive”. Moreover, the compound was called inactive in assay [9].

`COc1ccccc1OC`: the Potency result in [1], in assay [3], in assay [10], in assay [5], in assay [6] and in [7] was “inactive” each time. In [8], the Potency result was “inactive”. For the same compound, in [9], the call was inactive.

With `C[C@H](CN1CCOCC1)C(C(=O)N1CCCC1)(c1ccccc1)c1ccccc1`, the Potency result in assay [1], in assay [4], in [5], in [6], in [7] and in assay [8] was “inactive” throughout. In addition, in assay [9], the result was inactive.

`CC(C)(N)Cc1ccccc1Cl`: the Potency result in assay [10], in assay [4], in assay [7] and in assay [8] was “inactive” in each case.
